Source: PubChem BioAssay (EPA / NIEHS)
Inconclusive results are not listed. The source made the active and inactive calls. How the source made its calls: active means hit-call score of the fitted dose curve at least 0.9, where 1 is the maximum; inconclusive means response in the unintended direction; inactive means score below 0.9.

test: ACEA_AR_antagonist_AUC_viability: ACEA Biosciences xCELLigence Real-Time Cell Analysis on Androgen Receptor Antagonism for Viability (AID 2283776);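 further: area under impedance growth curve at 80 h after dosing as viability; hits lower the growth signal relative to DMSO meaning cytotoxicity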
Summary of the method: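 22Rv1 human prostate cancer cells were seeded on electrode plates, monitored overnight, then exposed to eight 1:4 dilutions from 100 uM final. Impedance-based growth kinetics at 80 h gave an AUC viability endpoint normalized to DMSO.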

Compound | AC50 | outcome
CC1(C)NC(=O)N(c2ccc([N+](=O)[O-])c(C(F)(F)F)c2)C1=O | 68.9 µM (active) | 
Cc1ccc(C(C)C)cc1 |  | inactive
CC(C)(O)c1ccc(CNC(=O)c2cccnc2Oc2ccc3nonc3c2)cc1 |  | inactive
COCC(C)OCC(C)OCC(C)O (configuration not stated) |  | inactive
CCCCCCCCCC(=O)O |  | inactive
O=C(O)c1ccccc1C(=O)OCc1ccccc1 |  | inactive
Cc1cn([C@H]2C[C@H](N=[N+]=[N-])[C@@H](CO)O2)c(=O)[nH]c1=O |  | inactive
O=CCCCC=O | 23.3 µM (active) | 
CCCCOC(=O)CC(CC(=O)OCCCC)(OC(C)=O)C(=O)OCCCC |  | inactive
CCCCCCCCCCCCO |  | inactive
Cc1cc(F)ccc1-c1cc(N2CC[C@@H](O)[C@H]2CO)ncc1N(C)C(=O)C(C)(C)c1cc(C(F)(F)F)cc(C(F)(F)F)c1 | 10.1 µM (active) | 
CCCCCCCCCCCC[N+](C)(C)C | 9.45 µM (active) | 
Clc1ccccc1C(c1ccccc1)(c1ccccc1)n1ccnc1 | 14.7 µM (active) | 
CN1C(=O)N(c2ccccc2Br)Cc2cnc(Nc3ccc4c(c3)OCC(CO)O4)nc21 (configuration not stated) | 12.7 µM (active) | 
O=c1[nH]sc2ccccc12 | 7.87 µM (active) | 
Oc1ccc2ccccc2c1 |  | inactive
O=C(O)Cn1c(=O)n(Cc2ccc(Br)cc2F)c(=O)c2ccc(Cl)cc21 |  | inactive
